Rows were chosen to be rich in hits. Some 19% of all compounds tested hit in one or more screens of this group.
IL-1B inflam inh: blocks inflammasome-driven IL-1 beta release; THP-1 LPS/ATP IL-1B secretion, AlphaLISA, 16 h; active compounds read low; activity change, % at 57.5 µM; 4.7% of 360,000 active; in the data active = activity change below about -50%; inconclusive = mostly about -30% to -49%
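Secreted IL-1B measured by AlphaLISA bead assay after 16 h compound exposure of THP-1 cells; compounds (final up to 57.5 uM) added 1 h before LPS (250 ng/mL) and ATP (1.25 mM) stimulation; lower signal means less secretion.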
DT40 TDP1 no CPT: qHTS for Inhibitors of human tyrosyl-DNA phosphodiesterase 1 (TDP1): qHTS in cells in absence of CPT; AID 686978, 2013; Potency, µM (highest dose often 46.2 µM), actives largely listed as inhibitors; 15% of 420,000 active; DT40 Tdp1-/- hTDP1 cells, no CPT, ATP luminescence, 48 h; also: nearly all actives have a fitted effect of over 55% in size
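Compound effects on proliferation are scored in DT40 Tdp1-/-;hTDP1 cells in the absence of CPT. ATP levels (CellTiter-Glo luminescence) are recorded after a ≥48 hr, 37 °C incubation.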
DT40 TDP1 CPT: DT40-hTDP1 cell growth loss with CPT; chicken DT40 Tdp1-/-;hTDP1 cells + 20 nM CPT, ATP luminescence, 48 h; Potency, µM (titrated, usually from 46.2 µM), usual class: inhibitors; 12% of 420,000 active; also: nearly all actives have a fitted effect of over 55% in size
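Chicken DT40 Tdp1-/- cells stably complemented with human TDP1 were seeded at 400 cells/well in medium containing 20 nM camptothecin, exposed to pin-transferred compounds, and grown at 37 °C for at least 48 hr. Viability was read as ATP luminescence.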
HT1080 IDH1KD tx: kills HT-1080 cells with IDH1 knockdown | HT-1080 IDH1 knockdown viability, ATP luminescence, 48 h | Potency, µM (doses to about 46.1 µM), hits mostly cytotoxic | 2% of 360,000 active
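Viability of IDH1-knockdown HT-1080 fibrosarcoma cells was assessed by CellTiter-Glo after 48 h at 37 °C with titrated compound; concentration-effect curves were classified by fit quality and response size.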
ELG1 repair inh: blocks ELG1-dependent DNA repair in HEK293T cells; HEK293T ELG1-luciferase reporter, luminescence, 16 h; DNA damage induced by 5-fluorouridine; Potency, µM (series often up to 46.1 µM), most hits filed as inhibitors; 2.3% of 330,000 active; AID 504467; also: nearly all actives have a fitted effect of over 55% in size
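Reporter activity after DNA damage by 5-fluorouridine is monitored. Compound-treated cells incubate 16 hr at 37 °C, then ONE-Glo is added for 30 min before luminescence reading.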
HT1080-NT tox: kills 2HG-producing HT-1080-NT fibrosarcoma cells | 1.6% of 360,000 active | HT-1080-NT fibrosarcoma viability, CellTiter-Glo ATP luminescence, 48 h | Potency, µM (highest dose often 46.1 µM), actives largely listed as cytotoxic;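 also: NT is the 2HG producing partner of a matched IDH1 knockdown line; nearly all actives have a fitted effect of over 55% in size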
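Viability of the 2HG-overproducing fibrosarcoma line after 48 hours of compound exposure at 37 degrees C was determined by luminescence with CellTiter-Glo, and concentration-effect curves were then fitted and categorized.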
Numbers stand for hits; – = inactive; ? = inconclusive; · = not tested or not shown; [ ] = another dose, or the depositor's remark. Unless noted, calls follow the shape of the dose curve; as a rule, active = well fitted curve in the direction sought with a large enough effect; inconclusive = small, poorly fitted or top-dose-only effect, or another doubt; inactive = no such curve, though single readings can be large; an effect the other way counts as inactive or inconclusive.

SMILES	IL-1B inflam inh	DT40 TDP1 no CPT	DT40 TDP1 CPT	HT1080 IDH1KD tx	ELG1 repair inh	HT1080-NT tox
O=C(Nc1ccccc1)Nc1cccc2ccccc12	–	?	16.4µM	–	–	–
CCOC(=O)c1cc2c(=O)n3cccc(C)c3nc2n(Cc2ccco2)c1=NC(=O)c1cccnc1	–	?	16µM	–	–	–
O=C1NC(=S)N/C1=C\c1ccc(N2CCOCC2)cc1	–	?	16.4µM	–	?	–
Cc1cc(C(=O)CSc2nnc(NCc3ccccc3)s2)c(C)n1C	–	13µM	10.3µM	?	–	14.6µM
CCOc1ccc(C(=S)N2CCCC2)c(OCC)c1	–	?	21µM	–	–	–
COc1ccccc1NC(=O)Cn1c(=O)n(-c2cccc(Cl)c2)c(=O)c2c1c1cc(C)ccc1n2C	·	–	–	·	·	·
COc1ccc(C2(C(=O)NCC3Cc4cccc(-c5cccnc5)c4O3)CCCC2)cc1 (centres undefined)	·	?	–[9.04 µM]	·	·	·
COc1ccccc1-n1c(=O)[nH]c2c(C(N)=O)nc(-c3cccnc3)nc21	–	21µM	?	–	–	–
O=C1CC(SC(=S)C2CCCC2=O)C(=O)N1 (centres undefined)	–	?	?	–	·	–
CC[C@@H](CC1CCCCC1)C(=O)N(Cc1ccccc1)c1ccccc1	–	4.1µM	4.6µM	–	–	–
COc1ccc(CNCC(O)COc2ccc3[nH]c(=O)ccc3c2)cc1OC (centres undefined)	·	–	–	·	·	·
Fc1ccc(N2CCN(Cc3cccn3-c3nnc(N4CCN(C5CCCCC5)CC4)s3)CC2)cc1	·	–	–	·	·	·
COCCNC(=S)Nc1ccc2nc(N3CCN(C)CC3)cc(C)c2c1	–	?	–	–	–	–
CCn1c(=O)cc(SCC(=O)NCCc2ccc(OC)cc2OC)c2ccccc21	·	23µM	?	·	·	·
CN1c2ccsc2C(O)=C(C(=S)Nc2ccccc2)S1(=O)=O	–	23.1µM	14.6µM	–	–	–
Cc1cccc(NC(=O)/C(C#N)=C\c2cc(C)n(-c3ccc(C(=O)O)cc3)c2C)c1	-78	18µM	?	–	–	–
Cc1nnc(SCc2ccc(Cl)cc2Cl)[nH]c1=O	–	–	–	–	?	–
COc1ccccc1OCc1nc(C#N)c(N2CC(C)CC(C)C2)o1 (centres undefined)	–	?	29.1µM	–	–	–
Cc1ccc(OCC(=O)NNC(=O)c2cccnc2)cc1C	–	–	–	–	–	–
COc1ccc(OC)c(/C=C/C(=O)OCC(=O)N2CCN(S(=O)(=O)c3ccc(C)cc3C)CC2)c1	–	?	?	–	–	–
Cc1cccc(NS(=O)(=O)c2ccc3c(c2)C(C)(C)C(=O)N3C)c1	·	–	?	·	·	·
COc1ccc2[nH]cc(CCNc3ncnc4ccc(-c5ccccc5C#N)cc34)c2c1	·	18µM	?	·	·	·
CN(C)c1cc[n+](CC(=O)c2ccc(OC(F)F)cc2)cc1	–	8.2µM	18.4µM	–	?	?
Cc1ccccc1NC(=S)C1=C(O)c2sccc2N(C)S1(=O)=O	–	?	?	–	–	–
CCN(CC(=O)NC1CCS(=O)(=O)C1)C(=O)/C=C/c1cccs1 (centres undefined)	–	–	–	–	–	–
CCOc1ccccc1NC(=O)NCCn1c(=O)oc2ccc(C)cc21	·	?	–	·	·	·
COc1ccc(-c2nnc3ccc(SC(C)C)nn23)cc1OC	·	13µM	10µM	·	·	·
CCC(CC)NC(=O)c1cc2c(C)nn(Cc3ccccc3Cl)c2s1	–	?	23µM	?	?	–
CSc1nc2c([nH]c3ccccc32)c(=O)n1-c1ccc(C)cc1	·	–	–	·	·	·
O=C(O)CCCC(=O)N1N=C(c2ccccc2)CC1c1ccc2c(c1)OCO2 (centres undefined)	–	–	–	–	–	–
